# In PubChem BioAssay (EPA / NIEHS):
# Activity calls are given as the source filed them. How the source made its calls: active means hit-call score of the fitted dose curve at least 0.9, where 1 is the maximum; inactive means score below 0.9.
# Experiments:
# [1] = APR_HepG2_P-H2AX_72hr: Apredica 72-hour HepG2 Assay for H2AX Phosphorylation (AID 2282916); conditions: imaging, actives raise or lower the signal;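 further: phospho-histone H2A.x immunostain intensity per cell marking DNA damage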
# Outline: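 Following 72 hr treatment with 0.39–200 uM compound, HepG2 cells were formaldehyde-fixed, permeabilized and stained for phospho-H2A.x; signal was measured by high-content imaging and fitted bidirectionally against DMSO controls.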
# [2] = APR_HepG2_MitoMembPot_72hr: Apredica 72-hour HepG2 Assay for Mitochondrial Membrane Potential (AID 2282917); conditions: imaging, actives raise or lower the signal
# Outline: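 Membrane potential read by MitoTracker Red CMXRos (250 nM, 30 min, pre-fixation) fluorescence imaging of HepG2 after 72 hr exposure. Ten concentrations, 0.39–200 uM, duplicate wells, 0.5% DMSO; fitted in both directions against DMSO baseline.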
# [3] = APR_HepG2_MitoticArrest_72hr: Apredica 72-hour HepG2 Assay for Mitotic Arrest (AID 2282918); conditions: high-content imaging, actives raise or lower the signal
# Outline: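 HepG2 cells treated 72 h at 0.39–200 uM, 0.5% DMSO final; formaldehyde-fixed, stained with Hoechst 33342 and phospho-histone H3 antibody, imaged by high-content fluorescence; bidirectional fit versus DMSO.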
# [4] = APR_HepG2_MicrotubuleCSK_72hr: Apredica 72-hour HepG2 Assay for Microtubule CSK Stabilty (AID 2282919); conditions: HepG2 microtubule cytoskeleton, high-content imaging, actives raise or lower the signal
# Outline: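 Read-out is tubulin fluorescence intensity from high-content imaging of HepG2 cells, with nuclei identified by Hoechst 33342. Treatment lasts 72 h at 0.39–200 uM, and curves are fitted bidirectionally against the DMSO negative control.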
# [5] = APR_HepG2_P-H2AX_24hr: Apredica 24-hour HepG2 Assay for H2AX Phosphorylation (AID 2282920); conditions: high-content imaging, actives raise or lower the signal
# Outline: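 HepG2 cells dosed 24 h at 0.39–200 uM (10 points, duplicate, 0.5% DMSO final). Formaldehyde-fixed and permeabilized, then immunostained for phospho-H2A.x with Hoechst. Fluorescence quantified by high-content imaging, fitted bidirectionally versus DMSO.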
# [6] = APR_HepG2_StressKinase_72hr: Apredica 72-hour HepG2 Assay for Stress Kinase (AID 2282921); conditions: HepG2 stress kinase (phospho-c-Jun) imaging, actives raise or lower the signal
# Outline: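 Fluorescence intensity of Cy3-tagged anti-phospho-c-Jun antibody, quantified per cell from Hoechst-defined nuclei across six images per well, served as the read-out following 72 h exposure (0.39–200 uM, 0.5% v/v DMSO).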
# [7] = APR_HepG2_StressKinase_24hr: Apredica 24-hour HepG2 Assay for Stress Kinase (AID 2282922); conditions: HepG2 stress kinase (phospho-c-Jun) imaging, actives raise or lower the signal
# Outline: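 HepG2, 24 hr dosing, 0.39–200 uM in duplicate, 0.5% DMSO; formaldehyde fix (3.7%), 0.5% Triton X-100; anti-phospho-c-Jun + Cy3 secondary, Hoechst counterstain; ArrayScan imaging; bidirectional curve fit vs DMSO baseline.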
# [8] = APR_HepG2_p53Act_72hr: Apredica 72-hour HepG2 Assay for p53 Activation (AID 2282923); conditions: high-content imaging, actives raise or lower the signal;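 further: average cellular p53 protein immunofluorescence intensity in HepG2 cells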
# Outline: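 HepG2 monolayers receive test compounds in duplicate at ten concentrations (0.39 through 200 uM) for 72 hr. They are then formaldehyde-fixed, antibody-labelled for p53, Hoechst-stained and imaged, with activity fitted bidirectionally versus DMSO.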
# [9] = APR_HepG2_MitoMass_72hr: Apredica 72-hour HepG2 Assay for Mitochondrial Mass (AID 2282924); conditions: high-content imaging, actives raise or lower the signal;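 further: MitoTracker Red CMXRos stain intensity per cell imaged as mitochondrial mass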
# Outline: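 HepG2, 72 hr cmpd, 10 conc 0.39–200 uM in dup, DMSO 0.5% v/v. MitoTracker Red CMXRos 250 nM 30 min pre-fix; formaldehyde 3.7% fix 30 min RT. HCS imaging, gain/loss fit vs DMSO.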
# [10] = APR_HepG2_NuclearSize_72hr: Apredica 72-hour HepG2 Assay for Nuclear Size (AID 2282925); conditions: high-content imaging, actives raise or lower the signal
# Outline: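 HepG2; cpd 0.39–200 uM, 10 conc, duplicate; 72 h; DMSO 0.5% v/v; fix 3.7% formaldehyde 30 min RT; Triton permeabilization; Hoechst 2 ug/mL; HCS imaging 20x; nuclear diameter; gain/loss fit vs DMSO.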
# [11] = ATG_CRE_CIS: Attagene CIS-FACTORIAL HepG2 Assay for human cAMP Responsive Element (CRE) binding protein 3 (AID 2282926); conditions: HepG2 CRE cis-reporter, Attagene multiplexed mRNA; actives raise or lower the signal
# Outline: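 HepG2 cells transiently transfected with cis-element-driven multiple reporter transcription units; CRE reporter mRNA measured 24 h after dosing by RT-PCR, 6-FAM labelling, HpaI digestion and capillary electrophoresis. Bidirectional fit versus DMSO baseline.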
# [12] = target: CCAAT/enhancer-binding protein beta (Homo sapiens) (UniProt P17676); test: ATG_C_EBP_CIS: Attagene CIS-FACTORIAL HepG2 Assay for human CCAAT/Enhancer Binding Protein (C/EBP) beta (AID 2282927); conditions: HepG2 Attagene cis-factorial transcription factor reporter; actives raise or lower the signal
# Outline: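 Changes in reporter mRNA, rather than exogenous chimeric receptor activity, reflect native C/EBP signalling in transfected HepG2 cells dosed for 24 h; transcripts are detected by RT-PCR and capillary electrophoresis.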
# [13] = ATG_CMV_CIS: Attagene CIS-FACTORIAL HepG2 Assay for human CMV (Internal Marker) (AID 2282928); conditions: HepG2 CMV promoter reporter, transcription factor profiling; actives raise or lower the signal;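 further: endpoint acts as a background internal control marker rather than a target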
# Outline: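 HepG2 cells transiently transfected with multiple cis-regulated reporter units; 24 h compound exposure. Reporter mRNA quantified by RT-PCR, 6-FAM primer-extension labeling, HpaI digestion and capillary electrophoresis; bidirectional fitting against DMSO baseline.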
# [14] = ATG_DR4_LXR_CIS: Attagene CIS-FACTORIAL HepG2 Assay for human Liver X Receptor (LXR), DR4 submotif (AID 2282929); conditions: HepG2 Attagene DR4 cis-reporter, mRNA transcription; actives raise or lower the signal
# Outline: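 HepG2 cells were transiently transfected with multiple cis-regulated reporter units and dosed for 24 hours. The DR4 reporter mRNA was quantified by RT-PCR, 6-FAM labelling and capillary electrophoresis. Bidirectional fits used DMSO as baseline.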
# [15] = target: Aryl hydrocarbon receptor (Homo sapiens) (UniProt P35869); test: ATG_Ahr_CIS: Attagene CIS-FACTORIAL HepG2 Assay for human Aryl Hydrocarbon Receptor (Ahr) (AID 2282930); conditions: HepG2 AhR cis-factorial reporter transcription; actives raise or lower the signal
# Outline: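 HepG2, transient MRTU (cis) transfection, 24 h exposure. RNA → cDNA → PCR → 6-FAM primer extension → HpaI 2 h 37 C → CE. Fit: bidirectional, DMSO baseline.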
# [16] = ATG_AP_1_CIS: Attagene CIS-FACTORIAL HepG2 Assay for human Activator Protein 1 (AP-1) (AID 2282931); conditions: HepG2 Attagene cis-factorial AP-1 reporter mRNA; actives raise or lower the signal
# Outline: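 HepG2 cells transiently transfected with cis-element-driven reporter transcription units, dosed for 24 hours. Reporter mRNA measured by RT-PCR, 6-FAM labelling, HpaI digestion and capillary electrophoresis. Bidirectional fitting against DMSO baseline.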
# [17] = ATG_AP_2_CIS: Attagene CIS-FACTORIAL HepG2 Assay for human Activator Protein 2 (AP-2) (AID 2282932); conditions: HepG2 AP-2 cis-reporter, Attagene transcription factor profiling; actives raise or lower the signal
# Outline: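 Step one: transient transfection of HepG2 with reporter transcription units. Step two: 24 h chemical exposure. Step three: RNA extraction, RT-PCR, labelled fragment analysis by capillary electrophoresis; DMSO serves as baseline.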
# [18] = ATG_BRE_CIS: Attagene CIS-FACTORIAL HepG2 Assay for human Bone Morphogenetic Protein (BMP) Response Element (BRE) (AID 2282933); conditions: HepG2 BMP response element reporter, Attagene transcription factor profiling; actives raise or lower the signal
# Outline: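 After a 24 h chemical treatment, transiently transfected HepG2 cells were lysed for RNA; reporter transcripts were quantified by fluorescent RT-PCR and capillary electrophoresis, normalised to DMSO.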
# [19] = target: Transcription factor E2F1 (Homo sapiens) (UniProt Q01094); test: ATG_E2F_CIS: Attagene CIS-FACTORIAL HepG2 Assay for human E2F Transcription Factor 1 (AID 2282935); conditions: HepG2 Attagene cis-reporter, E2F reporter RNA transcripts; actives raise or lower the signal
# Outline: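 Total RNA from 24 h-treated, reporter-transfected HepG2 cells undergoes DNase I treatment, oligo(dT) reverse transcription, PCR and 6-FAM primer extension before capillary electrophoresis.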
# [20] = target: Retinoic acid receptor alpha (Homo sapiens) (UniProt P10276); test: ATG_DR5_RAR_CIS: Attagene CIS-FACTORIAL HepG2 Assay for human Retinoic Acid Receptor Alpha (RARE), DR5 submotif (AID 2282934); conditions: HepG2 Attagene cis-factorial RARE DR5 reporter, mRNA; actives raise or lower the signal
# Outline: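 HepG2, transient cis-reporter transfection, 24 h exposure. mRNA readout: RT-PCR, FAM label, HpaI cut, capillary electrophoresis. DMSO baseline, gain/loss fitting.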
# Transcription factor E2F1 (Homo sapiens), sequence (Q01094 whole entry, looked up): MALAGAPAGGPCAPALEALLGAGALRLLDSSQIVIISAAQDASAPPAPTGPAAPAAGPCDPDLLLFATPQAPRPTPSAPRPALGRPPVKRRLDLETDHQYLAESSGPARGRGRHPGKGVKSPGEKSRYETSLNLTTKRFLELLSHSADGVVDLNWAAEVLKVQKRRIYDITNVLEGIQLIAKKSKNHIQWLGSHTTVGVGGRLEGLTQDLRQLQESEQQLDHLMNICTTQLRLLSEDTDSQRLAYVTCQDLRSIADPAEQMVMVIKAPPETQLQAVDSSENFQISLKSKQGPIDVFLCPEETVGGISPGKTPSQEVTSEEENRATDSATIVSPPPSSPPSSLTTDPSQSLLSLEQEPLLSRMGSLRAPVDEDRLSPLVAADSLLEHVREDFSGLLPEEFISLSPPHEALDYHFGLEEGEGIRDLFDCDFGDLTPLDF
# Aryl hydrocarbon receptor (Homo sapiens), sequence (P35869 whole entry, looked up): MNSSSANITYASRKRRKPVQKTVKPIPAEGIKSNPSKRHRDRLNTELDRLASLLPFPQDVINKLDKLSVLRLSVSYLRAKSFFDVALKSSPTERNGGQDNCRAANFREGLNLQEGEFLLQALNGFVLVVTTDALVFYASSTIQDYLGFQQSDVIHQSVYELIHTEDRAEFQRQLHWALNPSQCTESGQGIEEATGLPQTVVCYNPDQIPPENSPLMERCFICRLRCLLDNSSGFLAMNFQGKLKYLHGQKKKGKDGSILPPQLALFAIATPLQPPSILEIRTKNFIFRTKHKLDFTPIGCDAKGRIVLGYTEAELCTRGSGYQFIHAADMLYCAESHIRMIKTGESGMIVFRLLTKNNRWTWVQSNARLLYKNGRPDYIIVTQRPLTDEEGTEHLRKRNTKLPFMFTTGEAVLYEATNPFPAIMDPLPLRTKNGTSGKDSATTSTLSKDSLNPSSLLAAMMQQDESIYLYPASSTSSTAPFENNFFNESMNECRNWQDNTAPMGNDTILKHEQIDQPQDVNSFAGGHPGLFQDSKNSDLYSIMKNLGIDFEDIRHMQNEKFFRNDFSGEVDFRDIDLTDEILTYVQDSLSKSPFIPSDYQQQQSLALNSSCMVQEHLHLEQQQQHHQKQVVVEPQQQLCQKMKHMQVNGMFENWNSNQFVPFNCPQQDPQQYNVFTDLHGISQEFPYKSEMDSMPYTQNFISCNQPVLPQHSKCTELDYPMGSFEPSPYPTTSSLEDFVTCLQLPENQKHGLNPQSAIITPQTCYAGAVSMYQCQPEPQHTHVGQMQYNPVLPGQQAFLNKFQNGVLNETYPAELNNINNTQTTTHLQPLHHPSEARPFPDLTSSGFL
# CCAAT/enhancer-binding protein beta (Homo sapiens), sequence (P17676 whole entry, looked up): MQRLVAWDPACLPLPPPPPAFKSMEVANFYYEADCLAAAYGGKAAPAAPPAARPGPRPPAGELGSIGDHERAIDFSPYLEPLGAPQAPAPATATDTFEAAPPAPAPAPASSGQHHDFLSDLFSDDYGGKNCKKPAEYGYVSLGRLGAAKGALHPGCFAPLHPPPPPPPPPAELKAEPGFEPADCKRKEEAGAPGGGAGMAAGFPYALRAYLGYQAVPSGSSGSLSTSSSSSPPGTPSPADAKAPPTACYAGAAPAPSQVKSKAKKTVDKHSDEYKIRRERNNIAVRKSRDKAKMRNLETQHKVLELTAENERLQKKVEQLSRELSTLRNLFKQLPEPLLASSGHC
# Retinoic acid receptor alpha (Homo sapiens), sequence (P10276 whole entry, looked up): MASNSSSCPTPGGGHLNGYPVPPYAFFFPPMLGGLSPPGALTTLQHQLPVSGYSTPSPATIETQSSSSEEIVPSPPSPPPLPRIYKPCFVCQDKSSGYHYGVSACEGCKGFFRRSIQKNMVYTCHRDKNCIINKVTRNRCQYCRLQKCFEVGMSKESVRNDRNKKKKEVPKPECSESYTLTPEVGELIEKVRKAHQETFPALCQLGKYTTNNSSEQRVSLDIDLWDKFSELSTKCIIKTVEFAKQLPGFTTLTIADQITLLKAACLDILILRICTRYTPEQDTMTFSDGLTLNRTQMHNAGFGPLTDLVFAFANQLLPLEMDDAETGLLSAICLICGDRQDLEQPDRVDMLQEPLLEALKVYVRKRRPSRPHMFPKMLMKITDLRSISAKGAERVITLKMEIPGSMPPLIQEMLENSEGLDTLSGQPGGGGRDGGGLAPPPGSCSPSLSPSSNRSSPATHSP
smiles,measurement,setting,value
Nc1cccc(N)c1,outcome,[1],inactive
same,outcome,[2],inactive
same,outcome,[3],inactive
same,outcome,[4],inactive
same,AC50,[5],48.3 µM (active)
same,outcome,[6],inactive
same,outcome,[7],inactive
same,outcome,[8],inactive
same,outcome,[9],inactive
same,outcome,[10],inactive
same,outcome,[11],inactive
same,outcome,[12],inactive
same,outcome,[13],inactive
same,outcome,[14],inactive
same,outcome,[15],inactive
same,outcome,[16],inactive
same,outcome,[17],inactive
same,outcome,[18],inactive
same,outcome,[19],inactive
CC(=O)OC[C@H]1O[C@@](COC(C)=O)(O[C@H]2O[C@H](COC(C)=O)[C@@H](OC(C)=O)[C@H](OC(C)=O)[C@H]2OC(C)=O)[C@@H](OC(C)=O)[C@@H]1OC(C)=O,outcome,[1],inactive
same,outcome,[2],inactive
same,outcome,[3],inactive
same,outcome,[4],inactive
same,outcome,[5],inactive
same,outcome,[6],inactive
same,outcome,[7],inactive
same,outcome,[8],inactive
same,outcome,[9],inactive
same,outcome,[10],inactive
same,outcome,[11],inactive
same,outcome,[12],inactive
same,outcome,[13],inactive
same,outcome,[14],inactive
same,AC50,[15],53 µM (active)
same,outcome,[16],inactive
same,outcome,[17],inactive
same,outcome,[18],inactive
same,outcome,[19],inactive
COc1ccc(/C=C/S(=O)(=O)NC(=O)c2ccc(C)cc2Cl)cc1,AC50,[1],100 µM (active)
same,AC50,[2],12.8 µM (active)
same,AC50,[3],102 µM (active)
same,outcome,[4],inactive
same,AC50,[5],106 µM (active)
same,outcome,[6],inactive
same,outcome,[7],inactive
same,AC50,[8],113 µM (active)
same,outcome,[9],inactive
same,outcome,[10],inactive
same,outcome,[11],inactive
same,outcome,[12],inactive
same,outcome,[13],inactive
same,outcome,[14],inactive
same,outcome,[15],inactive
same,outcome,[16],inactive
same,outcome,[17],inactive
same,outcome,[18],inactive
same,outcome,[19],inactive
COC(=O)c1c(Cl)c(Cl)c(C(=O)OC)c(Cl)c1Cl,outcome,[1],inactive
same,outcome,[2],inactive
same,outcome,[3],inactive
same,outcome,[4],inactive
same,outcome,[5],inactive
same,outcome,[6],inactive
same,outcome,[7],inactive
same,outcome,[8],inactive
same,outcome,[9],inactive
same,outcome,[10],inactive
same,outcome,[11],inactive
same,outcome,[12],inactive
same,outcome,[13],inactive
same,outcome,[14],inactive
same,outcome,[15],inactive
same,outcome,[16],inactive
same,outcome,[17],inactive
same,outcome,[18],inactive
same,outcome,[19],inactive
Clc1nc(Cl)c(Cl)c(Cl)c1Cl,AC50,[1],57.5 µM (active)
same,outcome,[2],inactive
same,AC50,[3],34.1 µM (active)
same,outcome,[4],inactive
same,AC50,[5],41.2 µM (active)
same,AC50,[6],68.5 µM (active)
same,AC50,[7],53.2 µM (active)
same,AC50,[8],25 µM (active)
same,AC50,[9],89.9 µM (active)
same,AC50,[10],96.9 µM (active)
same,outcome,[11],inactive
same,outcome,[12],inactive
same,outcome,[13],inactive
same,outcome,[14],inactive
same,outcome,[15],inactive
same,outcome,[16],inactive
same,outcome,[17],inactive
same,outcome,[18],inactive
same,outcome,[19],inactive
Cc1ccc(C)c(O)c1,outcome,[1],inactive
same,outcome,[2],inactive
same,outcome,[3],inactive
same,outcome,[4],inactive
same,outcome,[5],inactive
same,outcome,[6],inactive
same,outcome,[7],inactive
same,outcome,[8],inactive
same,outcome,[9],inactive
same,outcome,[10],inactive
same,outcome,[11],inactive
same,outcome,[12],inactive
same,outcome,[13],inactive
same,outcome,[14],inactive
same,outcome,[15],inactive
same,outcome,[16],inactive
same,outcome,[17],inactive
same,outcome,[18],inactive
same,outcome,[19],inactive
Cc1c(-c2cccnc2)c2ccccc2n1CCCCC(=O)O,outcome,[1],inactive
same,outcome,[2],inactive
same,outcome,[3],inactive
same,outcome,[4],inactive
same,outcome,[5],inactive
same,outcome,[6],inactive
same,outcome,[7],inactive
same,outcome,[8],inactive
same,outcome,[9],inactive
same,outcome,[10],inactive
same,outcome,[11],inactive
same,outcome,[12],inactive
same,outcome,[13],inactive
same,outcome,[14],inactive
same,outcome,[15],inactive
same,outcome,[16],inactive
same,outcome,[17],inactive
same,outcome,[18],inactive
same,outcome,[20],inactive
same,outcome,[19],inactive
